PubChem BioAssay (NCATS)
Inconclusive results are not listed. Activity calls are given as the source filed them. Calls come from the whole dose curve; as a rule, active = well fitted inhibition curve with a large enough effect; inconclusive = small, poorly fitted or top-dose-only effect; inactive = flat fitted curve, though single readings scatter.

Columns and labels:
Experiment in all cases: qHTS profiling for inhibitors of Plasmodium falciparum proliferation (AID 504749); note: nearly all actives have a fitted effect of over 60% in size
Details in all cases: P. falciparum in erythrocytes, SYBR Green DNA, 72 h; series mostly up to 28.7 µM
AA1029 = tested on: AA1029
In short: (§1)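 SYBR Green fluorescence (ex 485 nm, em 535 nm) reports parasite DNA after 72 h compound exposure of infected red cells at 0.3% parasitemia, 2.5% hematocrit; signal normalized to 0.29 uM artemisinin and vehicle wells.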

CP211 = tested on: CP211
In short: as §1

CP217 = tested on: CP217
In short: as §1

CP250 = tested on: CP250
In short: as §1

CP252 = tested on: CP252
In short: as §1

CP256 = tested on: CP256
In short: as §1

CP260 = tested on: CP260
In short: as §1

CP297 = tested on: CP297
In short: as §1

CP315 = tested on: CP315
In short: as §1

CP329 = tested on: CP329
In short: as §1

DIV14 = tested on: DIV14
In short: as §1

DIV17 = tested on: DIV17
In short: as §1

FAB9 = tested on: FAB9
In short: as §1

ICS = tested on: ICS
In short: as §1

JCK = tested on: JCK
In short: as §1

N140 = tested on: N140
In short: as §1

PC15 = tested on: PC15
In short: as §1

PC26 = tested on: PC26
In short: as §1

SC27B = tested on: SC27B
In short: as §1

TAB165 = tested on: TAB165
In short: as §1

Measured: Potency

CN1[C@H]2CC(OC(=O)[C@H](CO)c3ccccc3)C[C@H]1[C@H]1O[C@H]12 (stereo not given in full)
inactive: all assays above
